Bioassay records (PubChem BioAssay)
C diff HTS – C. difficile growth inhibitors, primary screen, HTS. growth activity, negative = inhibition, % at 16 µg/mL (by protocol). 86,000 compounds, 0.25% hits. Clostridium difficile clinical isolate growth, OD600, 24 h; active compounds read low;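 active = mean growth activity at or below -80% and every replicate also at or below -80%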;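 also: 0% = DMSO wells and -100% = levofloxacin 16 µg/mL wells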
An asterisk follows results filed as active; ! = a repeat was not active. The sample as a whole holds a higher share of hits than the screen did.

SMILES | C diff HTS
COc1ccc(C#Cc2ccc([C@@H]3[C@H](CO)N4CCCCN(C(=O)Nc5ccc(F)cc5)C[C@@H]34)cc2)cc1 | -93*
O=C(NCC[C@@H]1CC[C@@H](NC(=O)C2CCC2)[C@@H](CO)O1)Nc1ccc(Cl)cc1 | 3
CCNC(=O)C[C@@H]1CC[C@@H]2[C@H](COC[C@H](O)CN2C(=O)Nc2cccc(OC)c2)O1 | 2
CCCN(C)C[C@H]1OCCCC[C@@H](C)Oc2ccc(NC(=O)Nc3ccc(C(F)(F)F)cc3)cc2C(=O)N([C@@H](C)CO)C[C@H]1C | -107*
O=C(C[C@@H]1CC[C@H]2[C@@H](COC[C@@H](O)CN2C(=O)Nc2ccc(C(F)(F)F)cc2)O1)NCCc1ccncc1 | -15
COc1ccc2c3c(n(C)c2c1)[C@H](CO)N(CC1CC1)CC31CN(S(=O)(=O)c2cccs2)C1 | 10
O=C(C[C@H]1CC[C@H]2[C@@H](COC[C@@H](O)CN2C(=O)Nc2ccc(F)cc2)O1)NC1CCC1 | 13
Cc1cccc(-c2ccc(C3[C@@H]4CN(Cc5cccnc5)C[C@H]3N4)cc2)c1 (stereo not given in full) | -1
O=C(C[C@@H]1CC[C@H]2[C@@H](COC[C@H](O)CN2C(=O)Nc2ccc(C(F)(F)F)cc2)O1)NC1Cc2ccccc2C1 | -8
C/C=C/c1ccc(C2[C@@H]3CN(Cc4cc(OC)cc(OC)c4)C[C@H]2N3)cc1 (stereo not given in full) | 21
Cc1ccc(-c2ccc([C@@H]3[C@@H]4CN(Cc5ccccc5F)C[C@H]3N4)cc2)cc1 | -101*
C[C@@H]1CN([C@@H](C)CO)C(=O)c2cc(C#Cc3cccnc3)cnc2O[C@@H]1CN(C)C | -1
COc1ccc(-c2ccc([C@@H]3[C@@H](CO)N4C(=O)CN(C(=O)Cc5ccccn5)C[C@@H]34)cc2)cc1 | -6
CC(C)c1cn(CC[C@H]2CC[C@H](NC(=O)C3CCC3)[C@@H](CO)O2)nn1 | 0
COc1ccc2c3c([nH]c2c1)[C@@H](CO)N(C(=O)Nc1ccc(F)cc1)CC31CN(S(=O)(=O)c2cccc(F)c2)C1 | -3
C[C@@H]1CN([C@@H](C)CO)C(=O)c2cc(NC(=O)c3ccccc3)ccc2O[C@@H](C)CCCCO[C@H]1CN(C)Cc1ccc2c(c1)OCO2 | -4
C[C@@H]1CCCCO[C@H](CN(C)CC2CCCCC2)[C@H](C)CN([C@H](C)CO)C(=O)c2cc(NC(=O)Nc3ccc(C(F)(F)F)cc3)ccc2O1 | -103*
COc1cccc(CN2C[C@@H]3N[C@H](C2)C3c2ccc(-c3ccncc3)cc2)c1 (stereo not given in full) | -3
COc1cc(CN2CC3(CCN(S(=O)(=O)c4cccs4)CC3)c3c(n(C)c4cc(OC)ccc34)[C@@H]2CO)cc(OC)c1 | 10
C[C@@H]1CN([C@H](C)CO)S(=O)(=O)c2ccc(-c3cncnc3)cc2O[C@H]1CN(C)Cc1ccncc1 | 8
COc1cccc(CN2C[C@@H]3N[C@H](C2)C3c2ccc(-c3ccccc3C)cc2)c1 (stereo not given in full) | -96*
COc1cc(CN2C[C@@H]3N[C@H](C2)C3c2ccc(-c3ccccc3C)cc2)cc(OC)c1 (stereo not given in full) | -99*
CO[C@@H]1CN(C)C(=O)c2cc(NC(=O)c3cc(C)on3)ccc2OC[C@H](C)N(C(C)=O)C[C@H]1C | -1
CCCNC(=O)C[C@@H]1CC[C@@H]2[C@H](COC[C@H](O)CN2C(=O)Nc2ccc(Cl)c(Cl)c2)O1 | -102*!
COc1cccc(-c2ccc(C3[C@@H]4CN(C(=O)C5CCCC5)C[C@H]3N4)cc2)c1 (stereo not given in full) | -5
SMILES | C diff HTS
CCNC(=O)C[C@H]1CC[C@@H]2[C@H](COC[C@H](O)CN2C(=O)Nc2ccc(C(F)(F)F)cc2)O1 | -88*
C[C@@H]1CCCCO[C@@H](CN(C)S(=O)(=O)c2cn(C)cn2)[C@@H](C)CN([C@@H](C)CO)C(=O)c2cc(NC(=O)CCC(F)(F)F)ccc2O1 | 6
Cc1ccc(-c2ccc(C3[C@H]4CNC[C@@H]3N4Cc3ccccc3F)cc2)cc1 (stereo not given in full) | 17
Cc1ccccc1-c1ccc(C2[C@@H]3CN(C(=O)Cc4ccccc4)C[C@H]2N3)cc1 (stereo not given in full) | 61
COc1cccc(S(=O)(=O)N2[C@@H]3CNC[C@H]2C3c2ccc(-c3ccccc3F)cc2)c1 (stereo not given in full) | 51
C[C@@H]1CCCCO[C@@H](CN(C)CC2CCCCC2)[C@H](C)CN([C@H](C)CO)C(=O)c2cc(NC(=O)Nc3ccc(C(F)(F)F)cc3)ccc2O1 | -104*
O=C(NCC[C@@H]1CC[C@H](NC(=O)C2CC2)[C@@H](CO)O1)Nc1ccc(C(F)(F)F)cc1 | -94*
CN1c2ccc(-c3ccccc3F)cc2[C@@H]2[C@@H](CCN2C(=O)CN2CCOCC2)[C@@H]1CO | -4
C[C@@H]1CN([C@H](C)CO)S(=O)(=O)c2ccc(Br)cc2O[C@H]1CN(C)Cc1ccncc1 | 3
OC[C@H]1[C@@H](c2ccc(-c3cccnc3)cc2)[C@@H]2CN(CC3CCOCC3)CCCCN12 | -7
CC(=O)N1C[C@@H]2[C@H](c3ccccc31)[C@@H](CO)N2C(=O)CC1CC1 | -4
C[C@@H]1CCCCO[C@@H](CN(C)CC2CC2)[C@H](C)CN([C@H](C)CO)C(=O)c2cc(NC(=O)Nc3ccc(C(F)(F)F)cc3)ccc2O1 | -9
C[C@H]1CN([C@@H](C)CO)S(=O)(=O)c2ccc(C3=CCCC3)cc2O[C@@H]1CN(C)Cc1cccnc1 | 6
CCCNC(=O)N1CC2(CN(C(=O)Cc3cccnc3)C2)c2c([nH]c3cc(OC)ccc23)[C@@H]1CO | -6
COc1ccc2c3c(n(C)c2c1)[C@H](CO)N(C(=O)CC1CC1)CC31CCN(C(=O)C2CC2)CC1 | 2
C[C@@H]1CN([C@H](C)CO)C(=O)c2cccc(NC(=O)NC3CCCCC3)c2O[C@@H]1CN(C)Cc1ccc2c(c1)OCO2 | -4
COc1cccc(S(=O)(=O)N2C[C@@H]3N[C@H](C2)C3c2ccc(-c3cccc(C)c3)cc2)c1 (stereo not given in full) | -94*!
C[C@@H]1CCCCO[C@@H](CN(C)Cc2ccc(C(F)(F)F)cc2)[C@H](C)CN([C@@H](C)CO)C(=O)c2cc(NC(=O)CCC(F)(F)F)ccc2O1 | 1
CNC(=O)C[C@@H]1CC[C@@H]2[C@H](COC[C@H](O)CN2C(=O)Nc2ccc(Cl)c(Cl)c2)O1 | -12
C[C@@H]1CCCCO[C@H](CN(C)CC2CC2)[C@H](C)CN([C@@H](C)CO)C(=O)c2cc(NC(=O)Nc3ccc(C(F)(F)F)cc3)ccc2O1 | 6
O=C(NCC[C@@H]1CC[C@H](NC(=O)C2CCC2)[C@H](CO)O1)Nc1ccc(Cl)cc1 | -1
C=CC[C@]12N=C(c3ccc(OCCCO)cc3)O[C@H]1c1ccccc1CN(Cc1ccccc1)C2=O | 10
COc1ccccc1NC(=O)N[C@@H]1CC[C@H](CCNS(=O)(=O)c2ccc(F)cc2)O[C@@H]1CO | -1
O=C(c1cccnc1)N1C[C@@H]2[C@H](c3ccccc31)[C@H](CO)N2C(=O)CN1CCOCC1 | -5
COCC(=O)Nc1ccc2c(c1)[C@H]1C[C@H](CC(=O)N3CCN(C)CC3)O[C@H](CO)[C@H]1O2 | 3
CO[C@@H]1CN(C)C(=O)c2ccc(NC(=O)Nc3ccc(Cl)cc3)cc2OC[C@H](C)N(C)C[C@H]1C | -1
